# Assay results taken from the supplement of paper PMC8728848.
# This is one part of a sample in which the strongest signals are shown more often than they occur.
# B1: rCNL (Clitocybe nebularis), B2ZRS9 (protein)
# chain: SITPGTYNITNVAYTNRLIDLTGSNPAENTLIIGHHLNKTPSGYGNQQWTLVQLPHTTIYTMQAVNPQSYVRVRDDNLVDGAALVGSQQPTPVSIESAGNSGQFRIKIPNLGLALTLPSDANSTPIVLGEVDETSTNQLWAFESVSAV
# Tests used:
# Test in all cases: glycan array binding signal (z-score within array); higher = stronger binding
# Conditions in all cases: glycan notation: IUPAC condensed, linker removed
# [1] = target: Fuc(a1-2)Gal(b1-4)GlcNAc(b1-2)Man(a1-3)[Fuc(a1-2)Gal(b1-4)GlcNAc(b1-2)Man(a1-6)]Man(b1-4)GlcNAc(b1-4)[Fuc(a1-6)]GlcNAc
# Summary of the method: (§1)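 Columns mapping to the same glycan were averaged after glycan names were converted to IUPAC-condensed notation. The data come from 3228 arrays in the Consortium for Functional Glycomics database, limited to those with an available protein sequence. Binding is reported as a within-array Z-score averaged across arrays of one protein sequence and across linkers.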
# [2] = target: Fuc(a1-2)[Gal(a1-3)]Gal(b1-3)GalNAc
# Summary of the method: as §1
# [3] = target: Fuc(a1-2)[Gal(a1-3)]Gal(b1-4)GlcNAc(b1-2)Man
# Summary of the method: as §1
# [4] = target: Fuc(a1-2)[GalNAc(a1-3)]Gal(b1-3)GalNAc(a1-3)[Fuc(a1-2)]Gal(b1-4)GlcNAc
# Summary of the method: as §1
# [5] = target: Fuc(a1-2)[GalNAc(a1-3)]Gal(b1-4)GlcNAc
# Summary of the method: as §1
# [6] = target: Fuc(a1-2)[GalNAc(a1-3)]Gal(b1-4)GlcNAc(b1-2)Man
# Summary of the method: as §1
# [7] = target: Fuc(a1-2)[GalNAc(a1-3)]Gal(b1-4)GlcNAc(b1-2)Man(a1-3)[Fuc(a1-2)[GalNAc(a1-3)]Gal(b1-4)GlcNAc(b1-2)Man(a1-6)]Man(b1-4)GlcNAc(b1-4)GlcNAc
# Summary of the method: as §1
# [8] = target: Fuc(a1-2)[GalNAc(a1-3)]Gal(b1-4)GlcNAc(b1-3)Gal(b1-4)GlcNAc
# Summary of the method: as §1
# [9] = target: Fuc(a1-2)[GalNAc(a1-3)]Gal(b1-4)GlcNAc(b1-3)Gal(b1-4)GlcNAc(b1-3)Gal(b1-4)GlcNAc
# Summary of the method: as §1
# [10] = target: Fuc(a1-3)[Gal(b1-4)]GlcNAc
# Summary of the method: as §1
# Gal(a1-3)Gal = target: Gal(a1-3)Gal
# Summary of the method: as §1
# [11] = target: Gal(a1-3)Gal(b1-3)[Fuc(a1-4)]GlcNAc(b1-2)Man(a1-3)[Gal(a1-3)Gal(b1-3)[Fuc(a1-4)]GlcNAc(b1-2)Man(a1-6)]Man(b1-4)GlcNAc(b1-4)GlcNAc
# Summary of the method: as §1
# Gal(a1-3)Gal(b1-4)GlcNAc = target: Gal(a1-3)Gal(b1-4)GlcNAc
# Summary of the method: as §1
# [12] = target: Gal(a1-3)Gal(b1-4)GlcNAc(b1-3)GalNAc
# Summary of the method: as §1
# [13] = target: Gal(a1-4)Gal(b1-3)GlcNAc(b1-2)Man(a1-3)[Gal(a1-4)Gal(b1-3)GlcNAc(b1-2)Man(a1-6)]Man(b1-4)GlcNAc(b1-4)GlcNAc
# Summary of the method: as §1
# Gal(a1-4)Gal(b1-4)Glc = target: Gal(a1-4)Gal(b1-4)Glc
# Summary of the method: as §1
# [14] = target: Gal(b1-3)GalNAc(b1-4)Gal(b1-4)Glc
# Summary of the method: as §1
# [15] = target: Gal(b1-3)GlcNAc(a1-3)Gal(b1-4)GlcNAc
# Summary of the method: as §1
# [16] = target: Gal(b1-3)GlcNAc(b1-3)Gal(b1-4)GlcNAc(b1-3)Gal(b1-4)GlcNAc(b1-2)[Gal(b1-3)GlcNAc(b1-3)Gal(b1-4)GlcNAc(b1-3)Gal(b1-4)GlcNAc(b1-6)]Man(a1-6)[Gal(b1-3)GlcNAc(b1-3)Gal(b1-4)GlcNAc(b1-3)Gal(b1-4)GlcNAc(b1-2)Man(a1-3)]Man(b1-4)GlcNAc(b1-4)[Fuc(a1-6)]GlcNAc
# Summary of the method: as §1
# [17] = target: Gal(b1-3)GlcNAc(b1-6)[Gal(b1-3)]GalNAc
# Summary of the method: as §1
# Gal(b1-3)GlcNAc6S = target: Gal(b1-3)GlcNAc6S
# Summary of the method: as §1
# [18] = target: Gal(b1-3)[Neu5Ac(b2-6)]GalNAc
# Summary of the method: as §1
# Gal(b1-4)Gal = target: Gal(b1-4)Gal
# Summary of the method: as §1
# [19] = target: Gal(b1-4)GlcNAc(b1-2)Man(a1-3)Man(b1-4)GlcNAc(b1-4)GlcNAc
# Summary of the method: as §1
# [20] = target: Gal(b1-4)GlcNAc(b1-2)Man(a1-3)[Gal(b1-4)GlcNAc(b1-2)Man(a1-6)]Man(b1-4)GlcNAc(b1-4)GlcNAc
# Summary of the method: as §1
# [21] = target: Gal(b1-4)GlcNAc(b1-2)[Gal(b1-4)GlcNAc(b1-4)]Man(a1-3)[GlcNAc(b1-4)][Gal(b1-4)GlcNAc(b1-2)[Gal(b1-4)GlcNAc(b1-6)]Man(a1-6)]Man(b1-4)GlcNAc(b1-4)GlcNAc
# Summary of the method: as §1
# [22] = target: Gal(b1-4)GlcNAc(b1-3)Gal(b1-4)GlcNAc(b1-2)[Gal(b1-4)GlcNAc(b1-3)Gal(b1-4)GlcNAc(b1-6)]Man(a1-6)[Gal(b1-4)GlcNAc(b1-3)Gal(b1-4)GlcNAc(b1-2)Man(a1-3)]Man(b1-4)GlcNAc(b1-4)[Fuc(a1-6)]GlcNAc
# Summary of the method: as §1
# Gal3S6S(b1-4)GlcNAc6S = target: Gal3S6S(b1-4)GlcNAc6S
# Summary of the method: as §1
# Gal6S(b1-3)GlcNAc = target: Gal6S(b1-3)GlcNAc
# Summary of the method: as §1
# [23] = target: GalNAc(a1-3)GalNAc(b1-3)Gal(a1-4)Gal(b1-4)Glc
# Summary of the method: as §1
# GalNAc(b1-3)GlcNAc = target: GalNAc(b1-3)GlcNAc
# Summary of the method: as §1
# GalNAc(b1-4)GlcNAc = target: GalNAc(b1-4)GlcNAc
# Summary of the method: as §1
# [24] = target: GalNAc(b1-4)GlcNAc(b1-2)Man
# Summary of the method: as §1
# [25] = target: GalNAc(b1-4)GlcNAc(b1-3)GalNAc(b1-4)GlcNAc
# Summary of the method: as §1
# GalNAc(b1-4)GlcNAc6S = target: GalNAc(b1-4)GlcNAc6S
# Summary of the method: as §1
# GalNAc6S(b1-4)GlcNAc = target: GalNAc6S(b1-4)GlcNAc
# Summary of the method: as §1
# [26] = target: GlcNAc(b1-2)Man(a1-3)[GlcNAc(b1-4)][GlcNAc(b1-2)Man(a1-6)]Man(b1-4)GlcNAc(b1-4)[Fuc(a1-6)]GlcNAc
# Summary of the method: as §1
# [27] = target: GlcNAc(b1-3)Gal(b1-4)GlcNAc(b1-3)Gal(b1-4)GlcNAc(b1-3)Gal(b1-4)GlcNAc(b1-2)Man(a1-3)[GlcNAc(b1-3)Gal(b1-4)GlcNAc(b1-3)Gal(b1-4)GlcNAc(b1-3)Gal(b1-4)GlcNAc(b1-2)Man(a1-6)]Man(b1-4)GlcNAc(b1-4)[Fuc(a1-6)]GlcNAc
# Summary of the method: as §1
# [28] = target: GlcNAc(b1-3)Gal(b1-4)GlcNAc(b1-3)Gal(b1-4)GlcNAc(b1-3)GalNAc
# Summary of the method: as §1
# GlcNAc(b1-3)GalNAc = target: GlcNAc(b1-3)GalNAc
# Summary of the method: as §1
# GlcNAc(b1-4)GlcNAc = target: GlcNAc(b1-4)GlcNAc
# Summary of the method: as §1
# [29] = target: GlcNAc6S(b1-3)Gal(b1-4)GlcNAc
# Summary of the method: as §1
# Kdn(a2-3)Gal(b1-4)Glc = target: Kdn(a2-3)Gal(b1-4)Glc
# Summary of the method: as §1
# Kdn(a2-6)Gal(b1-4)GlcNAc = target: Kdn(a2-6)Gal(b1-4)GlcNAc
# Summary of the method: as §1
# [30] = target: Man(a1-2)Man(a1-6)[Man(a1-3)]Man(a1-6)[Man(a1-2)Man(a1-2)Man(a1-3)]Man
# Summary of the method: as §1
# Man(a1-6)Man = target: Man(a1-6)Man
# Summary of the method: as §1
# [31] = target: Neu5Ac(a2-3)Gal(b1-3)GalNAc6S
# Summary of the method: as §1
# [32] = target: Neu5Ac(a2-3)Gal(b1-4)GlcNAc(b1-2)Man(a1-3)[GlcNAc(b1-4)][Neu5Ac(a2-3)Gal(b1-4)GlcNAc(b1-2)Man(a1-6)]Man(b1-4)GlcNAc(b1-4)GlcNAc
# Summary of the method: as §1
# [33] = target: Neu5Ac(a2-6)Gal(b1-4)GlcNAc(b1-2)[Neu5Ac(a2-6)Gal(b1-4)GlcNAc(b1-6)]Man(a1-6)[Neu5Ac(a2-6)Gal(b1-4)GlcNAc(b1-2)Man(a1-3)][GlcNAc(b1-4)]Man(b1-4)GlcNAc(b1-4)GlcNAc
# Summary of the method: as §1
# [34] = target: Neu5Ac(a2-6)Gal(b1-4)GlcNAc(b1-3)Gal(b1-4)GlcNAc(b1-3)Gal(b1-4)GlcNAc(b1-2)Man(a1-3)[Neu5Ac(a2-6)Gal(b1-4)GlcNAc(b1-3)Gal(b1-4)GlcNAc(b1-3)Gal(b1-4)GlcNAc(b1-2)Man(a1-6)]GalNAc
# Summary of the method: as §1
# [35] = target: Neu5Ac(a2-6)Gal(b1-4)GlcNAc(b1-3)[Neu5Ac(a2-6)Gal(b1-4)GlcNAc(b1-6)]GalNAc
# Summary of the method: as §1
# [36] = target: Neu5Ac(b2-6)Gal(b1-4)GlcNAc
# Summary of the method: as §1
binder,measurement,setting,value
B1,glycan array binding signal (z-score),[1],-0.116
same,glycan array binding signal (z-score),[2],-0.222
same,glycan array binding signal (z-score),[3],-0.215
same,glycan array binding signal (z-score),[4],2.47
same,glycan array binding signal (z-score),[5],3.08
same,glycan array binding signal (z-score),[6],3.12
same,glycan array binding signal (z-score),[7],4
same,glycan array binding signal (z-score),[8],3.46
same,glycan array binding signal (z-score),[9],3.25
same,glycan array binding signal (z-score),[10],-0.299
same,glycan array binding signal (z-score),Gal(a1-3)Gal,-0.297
same,glycan array binding signal (z-score),[11],-0.27
same,glycan array binding signal (z-score),Gal(a1-3)Gal(b1-4)GlcNAc,-0.098
same,glycan array binding signal (z-score),[12],-0.129
same,glycan array binding signal (z-score),[13],-0.187
same,glycan array binding signal (z-score),Gal(a1-4)Gal(b1-4)Glc,-0.261
same,glycan array binding signal (z-score),[14],-0.287
same,glycan array binding signal (z-score),[15],-0.21
same,glycan array binding signal (z-score),[16],-0.203
same,glycan array binding signal (z-score),[17],-0.215
same,glycan array binding signal (z-score),Gal(b1-3)GlcNAc6S,-0.226
same,glycan array binding signal (z-score),[18],-0.305
same,glycan array binding signal (z-score),Gal(b1-4)Gal,-0.215
same,glycan array binding signal (z-score),[19],-0.275
same,glycan array binding signal (z-score),[20],-0.13
same,glycan array binding signal (z-score),[21],-0.041
same,glycan array binding signal (z-score),[22],-0.147
same,glycan array binding signal (z-score),Gal3S6S(b1-4)GlcNAc6S,-0.283
same,glycan array binding signal (z-score),Gal6S(b1-3)GlcNAc,-0.224
same,glycan array binding signal (z-score),[23],-0.001
same,glycan array binding signal (z-score),GalNAc(b1-3)GlcNAc,4.24
same,glycan array binding signal (z-score),GalNAc(b1-4)GlcNAc,6.23
same,glycan array binding signal (z-score),[24],6.09
same,glycan array binding signal (z-score),[25],7.74
same,glycan array binding signal (z-score),GalNAc(b1-4)GlcNAc6S,4.96
same,glycan array binding signal (z-score),GalNAc6S(b1-4)GlcNAc,7.28
same,glycan array binding signal (z-score),[26],-0.228
same,glycan array binding signal (z-score),[27],-0.217
same,glycan array binding signal (z-score),[28],-0.218
same,glycan array binding signal (z-score),GlcNAc(b1-3)GalNAc,-0.286
same,glycan array binding signal (z-score),GlcNAc(b1-4)GlcNAc,-0.304
same,glycan array binding signal (z-score),[29],-0.273
same,glycan array binding signal (z-score),Kdn(a2-3)Gal(b1-4)Glc,-0.301
same,glycan array binding signal (z-score),Kdn(a2-6)Gal(b1-4)GlcNAc,-0.285
same,glycan array binding signal (z-score),[30],-0.296
same,glycan array binding signal (z-score),Man(a1-6)Man,-0.294
same,glycan array binding signal (z-score),[31],-0.232
same,glycan array binding signal (z-score),[32],-0.226
same,glycan array binding signal (z-score),[33],-0.222
same,glycan array binding signal (z-score),[34],-0.13
same,glycan array binding signal (z-score),[35],-0.221
same,glycan array binding signal (z-score),[36],-0.31
